GPR151 ag = activators of human GPR151, primary screen, cell-based, PathHunter beta-arrestin, luminescence | G-protein coupled receptor 151 (Homo sapiens), Q8TDV0 | PathHunter beta-arrestin GPR151 cells | activation, % at 11.2 µM | 650,000 tested, 1% active; in the data active = activation above about 4.9%;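 also: 0% = median of compound wells and 100% = cells with positive control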
MITF inh = MITF inhibitors, primary screen, biochemical, AlphaScreen, human | AlphaScreen MITF homodimerization, bead proximity signal | 650,000 tested, 0.91% active | inhibition, % at 2.6 µM; in the data active = inhibition above about 50%;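 also: 0% = vehicle wells with protein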
Target sequence (O75030 whole entry, looked up): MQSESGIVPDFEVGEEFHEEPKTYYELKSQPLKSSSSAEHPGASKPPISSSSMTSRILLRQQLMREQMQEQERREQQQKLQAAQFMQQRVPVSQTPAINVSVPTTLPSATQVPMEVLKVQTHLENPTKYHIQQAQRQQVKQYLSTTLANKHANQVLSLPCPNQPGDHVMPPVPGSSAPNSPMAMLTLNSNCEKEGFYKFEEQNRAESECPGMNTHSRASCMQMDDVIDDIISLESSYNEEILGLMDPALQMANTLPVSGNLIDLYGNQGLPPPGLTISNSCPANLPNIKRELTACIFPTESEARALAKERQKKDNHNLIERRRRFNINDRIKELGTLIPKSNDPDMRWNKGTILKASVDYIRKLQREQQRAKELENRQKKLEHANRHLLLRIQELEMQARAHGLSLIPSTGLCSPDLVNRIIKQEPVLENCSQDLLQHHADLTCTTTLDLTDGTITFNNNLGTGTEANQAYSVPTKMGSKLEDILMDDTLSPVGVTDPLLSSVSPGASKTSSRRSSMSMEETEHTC
FBW7 activator = FBW7 E3 ligase activators, primary screen, biochemical, AlphaScreen, human | AlphaScreen FBW7–phospho-cyclin E peptide binding, activator screen | normalized activity (activation), % at 26.1 µM | 650,000 tested, 0.13% active | AID 1259310, 2017; in the data active = normalized activity above about 1.9%;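 also: purified mutant Fbw7 with reduced substrate affinity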
TEAD-YAP block = TEAD-YAP interaction inhibition, primary screen, TEAD-YAP interaction inhibitor project, luminescence, HEK-TIYL cells | inhibition, % at 9.12 µM | TEAD-Gal4/YAP UAS-luciferase luminescence | AID 1259422, 2018 | 640,000 tested, 1.4% active; in the data active = inhibition above about 32%;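 also: 0% = median of test compound wells and 100% = reference inhibitor wells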
GPR151 conf act = GPR151 activators, triplicate retest, confirmation, cell-based, PathHunter beta-arrestin, luminescence | GPR151 PathHunter beta-arrestin cells, 90 min; % of EA-reagent control over plate median | AID 1508609, 2020 | activation, % at 11.2 µM | shares compounds with GPR151 ag | 6,700 tested, under 10 active;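 active = mean percent activation across replicates above the confirmation screen cutoff of 4.91%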
GPR119 ag = GPR119 activators in beta-arrestin cells, counter-screen for GPR151 activator project, cell-based, PathHunter beta-arrestin, luminescence, triplicate; shares compounds with GPR151 ag; 90 min; 0 = compound-well median, 100 = enzyme-acceptor control; 6,700 tested, 0.3% active; activation, % at 11.2 µM;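 active = mean percent activation in the counterscreen above 29.09%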;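 also: counterscreen on off-target GPR119 to flag nonselective hits from the GPR151 activator screen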
An asterisk follows results filed as active; x = no result shown; ! = repeats disagree. In the library only some 3.5% were active in any assay of this set; here they are far more common.

SMILES | GPR151 ag | MITF inh | FBW7 activator | TEAD-YAP block | GPR151 conf act | GPR119 ag
COc1cc(OC)cc(C(=O)Nc2sc3c(c2C#N)CCN(C(C)=O)C3)c1 | 7.3* | 8.7 | 0.0 | 60.6* | 0.5 | 4.1
Clc1ccc(Cn2cc(/C=N/n3cnnc3)c3ccccc32)cc1 | 6.2* | 0.8 | 0.0 | 10.2 | 0.4 | -2.3
CCCCN(C)S(=O)(=O)c1cc2c(cc1C)N(C(C)=O)CCO2 | 6.2* | -3.4 | -0.1 | -1.6 | 1.1 | 0.2
Cn1nc(-c2ccnc(Nc3ccc(N4CCOCC4)cc3)c2)cc1Nc1ccccc1 | 5.7* | -3.8 | -0.4 | -5.3 | -0.1 | -6.2
O=S(=O)(c1ccc(Cl)cc1)N1CCN(CCO)CC1 | -2.0 | -2.9 | 0.0 | 4.8 | x | x
COc1ccccc1NC(=O)c1ccccc1NC(=O)c1ccccc1 | 0.5 | 14.9 | 1.6 | 8.9 | x | x
COc1cc(S(=O)(=O)N2CC(C)OC(C)C2)ccc1Br (stereo unspecified) | -0.8 | 2.6 | -0.1 | -4.5 | x | x
CC(=O)N1CCOc2cc(S(=O)(=O)N3CCC(C(N)=O)CC3)c(Cl)cc21 | 1.4 | 4.3 | 0.2 | 0.0 | x | x
FC(F)(F)c1cccc(CNc2cc(Nc3nccc4ccccc34)ncn2)c1 | 6.7* | 14.8 | 0.2 | -1.5 | 0.0 | -3.6
COc1cc2c(c(OC)c1)C(c1cc(OC)c(OC)cc1Br)CC(=O)N2 (stereo unspecified) | 5.1* | 5.8 | 0.0 | 11.4 | 0.2 | -1.7
CCCCCC1CCc2nc(/C=C/c3ccccc3)ccc2C1 (stereo unspecified) | 6.0* | 12.2 | 0.3 | 2.4 | -1.2 | -7.0
O=C(CN1C(=O)c2ccccc2S1(=O)=O)NCc1ccco1 | 9.0* | -8.3 | -0.1 | -8.0 | -0.4 | 15.7
COc1ccc(-c2noc(N(C)CC(=O)Nc3ccc(F)cc3F)n2)cc1 | -0.4 | 8.9 | 0.3 | 7.1 | x | x
CC(NC(=O)CC1S/C(=N/N=C/c2ccco2)NC1=O)C(=O)O (stereo unspecified) | 5.7* | 9.6 | 0.0 | 2.7 | -0.8 | -3.5
CC1CCN(C(=O)CSc2nc(=O)n(CCO)c3c2CCCC3)CC1 | 8.3* | 7.7 | 0.0 | -0.9 | -0.1 | -1.4
O=CNC(c1ccccc1)c1ccc(Cl)cc1Cl (stereo unspecified) | 9.9* | -36.0 | -0.1 | 5.6 | -1.1 | -8.7
Cc1ccc(N2C(=O)SC(Nc3ccccc3)C2=O)cc1 (stereo unspecified) | 0.6 | 13.1 | 0.1 | -42.8 | x | x
NC(=O)COC(=O)c1cccc(S(=O)(=O)N2CCCc3ccccc32)c1 | 6.1* | 0.1 | 0.0 | -3.9 | -0.4 | -1.2
Nc1ccc2oc(-c3ccccc3)nc2c1 | -4.3 | 1.5 | -0.1 | -35.2 | x | x
Cc1cc(C)nc(SCC(=O)Nn2cnnc2)n1 | 7.1* | -19.2 | 0.2 | 2.0 | -0.2 | -12.7
CC1=C(C(=O)NC2CCCCC2)C2(CCCCC2)OC1=O | 6.2* | 3.2 | -0.1 | -5.6 | 0.0 | -9.2
CCCN(CCC)CCc1cccc2c1CC(=O)N2 | 12.4*! | -8.7 | -0.2 | -4.3 | -0.2 | -8.5
O=C1c2ccccc2NC2(C(=O)N(Cc3cccc4ccccc34)c3ccccc32)N1c1ccccc1 (stereo unspecified) | 7.0* | 3.9 | 0.1 | 25.4 | -0.7 | -2.1
Cc1ccc(S(=O)(=O)Nc2ccc3c(c2)OCCOCCOCCOCCOCCO3)cc1 | 5.2* | -1.2 | -0.1 | -9.3 | -0.9 | -8.5
C/C(=N\NC(N)=O)c1c(O)c2ccccc2oc1=O | 7.4* | -3.0 | -0.2 | 6.1 | 0.4 | 4.7
SMILES | GPR151 ag | MITF inh | FBW7 activator | TEAD-YAP block | GPR151 conf act | GPR119 ag
CCOC(=O)C1=C(C)NC2=C(C(=O)C(C(=O)OC)C(C)C2)C1c1cc(Br)c(OC)c(OC)c1 (stereo unspecified) | 0.2 | -4.6 | 0.3 | -11.1 | x | x
CC(C)CNC(=O)CCc1nnc(Cc2c[nH]c3ccccc23)o1 | -0.5 | 1.8 | 0.4 | -7.8 | x | x
COCCNc1nc(-c2cccc(Cl)c2)ccc1C(=O)NCCNC(C)=O | 1.1 | 6.9 | 0.2 | 10.8 | x | x
Cc1ccc(C)c(CSc2nc3nc(C)c(Cc4c(F)cccc4Cl)c(C)n3n2)c1 | 6.3* | 2.4 | 0.1 | 2.8 | 0.0 | 11.1
O=c1c2ccccc2c2ccccc2c(=O)n1-c1ccc(F)cc1 | -1.9 | -3.1 | 0.3 | -5.8 | x | x
CCCC(=O)Nc1nnc(-c2ccc(Cl)s2)o1 | 1.3 | -6.5 | -0.1 | -21.3 | x | x
CCOc1cc(C2CC(=O)NC3=C2C(=O)CC(c2ccc(OC)c(OC)c2)C3)ccc1O (stereo unspecified) | 6.3* | 17.5 | 0.2 | -1.2 | 0.0 | 1.2
CCc1ccccc1-n1c(C)c(C)n2c3c(=O)n(CC(N)=O)c(=O)n(C)c3nc12 | -0.2 | -5.2 | 0.8 | -2.7 | x | x
COc1ccc(CNC(=O)C2CCN(c3nc4ccccc4n4cccc34)CC2)cc1 | 7.5* | -12.7 | -0.2 | -5.6 | -0.6 | -1.3
C=CCNC(=O)/C(C#N)=C/C=C/c1ccccc1 | -0.5 | -4.3 | 0.0 | -6.7 | x | x
Cc1ccc(C2=NS(=O)(=O)N(C)C(C(=O)Nc3ccc(F)cc3F)=C2)cc1 | 11.5* | -0.3 | -0.2 | -0.8 | 1.4 | -10.0
CCSC(=N)N | 7.1*! | -4.5 | 0.1 | 11.7 | -0.4 | 4.2
COc1ccc(S(=O)(=O)NCC2CCCN(C(=O)c3sccc3C)C2)cc1 (stereo unspecified) | 5.5* | -10.4 | 0.2 | 17.2 | 1.4 | 8.3
O=C(CCC(=O)Nc1ccc2c(c1)OCCO2)Nc1ccc2c(c1)OCCO2 | -2.0 | 16.3 | 0.0 | 0.7 | x | x
COc1cc(S(=O)(=O)N2CC(C)OC(C)C2)ccc1Cl (stereo unspecified) | 8.0* | -14.2 | 0.1 | -12.3 | -0.7 | -16.1
Cc1cccc(NC(=O)CSc2nnc(CNC(=O)COc3ccc(Cl)cc3)n2-c2ccc(Cl)c(Cl)c2)c1 | 0.7 | 10.1 | 0.5 | 1.5 | x | x
CC(=O)c1cccc(NC(=O)COc2c(C)cccc2C)c1 | 5.2* | -13.6 | -0.3 | -6.5 | -0.2 | -11.5
Cc1ccc(CN2C(=O)C3CCCN3c3ccc(C#N)cc32)cc1 (stereo unspecified) | 5.6* | -3.2 | 0.0 | -3.9 | 1.4 | 7.3
COCCNC(=S)NNC(=O)c1ccc(Cl)cc1Cl | 0.2 | -11.6 | -0.1 | -6.8 | x | x
COc1ccc(C(=O)NC(C)c2nnc(SCC(=O)Nc3ccccc3)n2C)cc1 (stereo unspecified) | 9.6* | 0.0 | -0.2 | 10.9 | 0.9 | 2.6
Cc1cc(C)c(S(=O)(=O)N2CCN(C)CC2)cc1C | -0.1 | 5.3 | -0.1 | 10.5 | x | x
